Inconclusive results are not listed. Activity calls are given as the source filed them. Unless noted, the call rests on the fitted dose curve; in most records, active means well fitted curve in either direction with a large enough effect (not every such curve was filed as active); inconclusive means small, poorly fitted or top-dose-only effect, or another doubt; inactive means flat fitted curve, though single readings scatter.
What was measured:
[1] = AP1 Signaling Pathway (AID 357); conditions: ME-180 AP-1-bla reporter, EGF-induced, beta-lactamase ratio, 5 h; at 7.69 µM (top of the series) unless noted;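 further: ME-180 reporter cells stimulated with EGF at its EC50 level; on the % scale 0 is the no-effect control and ±100 the full control effect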
How it was run: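 Read-out was the 460nm/530nm emission ratio (excitation 405nm) after CCF4 loading for 2.5 hours at room temperature. Cells carried an AP-1-driven beta-lactamase reporter, were stimulated with EC50 EGF plus compound for 5 hours, and AC50 values came from titrations.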

[2] = biological target: Cytochrome P450 1A2 (Homo sapiens) (UniProt P05177); test: p450-cyp1a2 (AID 410; calls by dose curve; further: potency means the concentration at half of the fitted maximal effect;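 on activity change, negative = inhibition: -100% = full effect of reference inhibitor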)
How it was run: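 Human CYP1A2 (20nM) demethylated Luciferin-ME at its Km (100uM) in 100mM KPO4. After 10 min compound preincubation, NADPH regeneration ran the reaction 60 min at room temperature. Luciferin was read by luminescence, normalized to 57 uM furafylline.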

[3] = NFAT Signaling Pathway (AID 444); conditions: Jurkat NFAT-bla M1, carbachol, beta-lactamase ratio, 5 h; at 7.69 µM (top of the series) unless noted;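 further: carbachol stimulus at about its EC50 of 1 µM final; on the % scale 0 is the no-effect control and ±100 the full control effect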
How it was run: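 Jurkat cells carrying an NFAT-driven β-lactamase reporter and co-transfected muscarinic M1 receptor were treated with compound plus carbachol (1 uM final, an EC50 level) for 5 h at 37 °C. CCF4 loading followed for 1 h at RT; 460/530 nm ratio gave %activity.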

[4] = biological target: Glucocorticoid receptor (Homo sapiens) (UniProt P04150); test: GR-GFP Redistribution (AID 450;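 active means compounds whose dose series gives a full or clear partial fitted curve of increased nuclear translocation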; further: potency means the concentration at half of the fitted maximal effect); conditions: U2OS GR-GFP nuclear translocation, laser cytometry, 2 h
[5] = biological target: Glucocorticoid receptor (Homo sapiens) (UniProt P04150); test: GR-EFC Redistribution (AID 451; calls by dose curve; further: potency means the concentration at half of the fitted maximal effect); conditions: CHO-K1 GR-EFC translocation, beta-gal luminescence, 2 h
How it was run: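 CHO-K1 cells stably expressing nuclear-localized β-gal enzyme acceptor and GR fused C-terminally to the enzyme donor fragment; ligand-driven nuclear translocation restores β-gal by complementation. Compounds titrated up to 46 uM final, 2 h at 37 °C; luminescence read.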

[6] = biological target: Mitogen-activated protein kinase 10 (Mus musculus) (UniProt Q61831); test: JNK3 AlphaScreen Assay (AID 530);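 further: kinase came from lysate of stimulated human HepG2 cells; signal reports phosphorylation of biotinylated GST-cJun 1-79 at Ser73 with 10 µM ATP; on the % scale 0 is the no-effect control and ±100 the full control effect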
How it was run: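 JNK3 came from HepG2 lysates pre-activated with IL-1beta and TNF-alpha and phosphorylated biotinylated GST-cJun (1-79) at 10 uM ATP, pH 7.6, room temperature. Compounds were titrated. AlphaScreen signal used anti-phospho-cJun (Ser73) antibody.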

[7] = biological target: 3',5'-cyclic-AMP phosphodiesterase 4B (Homo sapiens) (UniProt Q07343); test: qHTS Assay for Inhibitors of PDE-IV (AID 607; active means well fitted activation curve with a large enough effect in the main read-out, with a control signal flat, not every such curve was filed as active; further: % of control where 0% means no effect)
How it was run: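 Live HEK293 cells with a modified cyclic nucleotide-gated (CNG) channel report intracellular cAMP via membrane-potential dye fluorescence (ex 535/em 590 nm). Endogenous PDE-IV was targeted. Compounds were tested at up to 22.9 uM final; RO 20-1724 100 uM served as control.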

[8] = biological target: Cytochrome P450 2C9 (Homo sapiens) (UniProt P11712); test: qHTS Assay for Inhibitors and Substrates of Cytochrome P450 2C9 (AID 883; active means well fitted curve in the direction sought with a large enough effect; an effect the other way counts as inactive or inconclusive; further: nearly all actives have a fitted effect of over 60% in size)
How it was run: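 A luminogenic readout tracked human CYP2C9 (10nM) converting deoxyluciferin (100uM, at KM) in 25mM KPO4 during 60 min at 37C with regenerated NADPH. Values normalized to 57uM sulphaphenazole as complete inhibition.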

[9] = biological target: Cytochrome P450 2C19 (Homo sapiens) (UniProt P33261); test: qHTS Assay for Inhibitors and Substrates of Cytochrome P450 2C19 (AID 899; active means well fitted curve in the direction sought with a large enough effect; an effect the other way counts as inactive or inconclusive; further: nearly all actives have a fitted effect of over 60% in size; further: potency means the concentration at half of the fitted maximal effect)
How it was run: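 NADPH-dependent conversion of Luciferin-H EGE (10uM, at KM) by 5nM enzyme in 50mM KPO4, 60 min at 37C following 10 min compound preincubation. Stopped with luciferin detection buffer; luminescence read after 20 min.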

[10] = qHTS Assay for Identification of Small Molecule Agonists for Thrombopoietin (TPO) Signaling Pathway (AID 917; active means well fitted curve in the direction sought with a large enough effect; an effect the other way counts as inactive or inconclusive; further: on the % scale 0 is the no-effect control and ±100 the full control effect)
How it was run: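 Activators of TPO signaling were sought in murine Ba/F3 cells transfected with the human receptor, using a luciferase gene driven by the Glycoprotein IIb promoter; 24-hr compound exposure at 37 C alongside 26 pM TPO, in IL-3-free medium.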

[11] = biological target: Muscarinic acetylcholine receptor M1 (Rattus norvegicus) (UniProt P08482); test: qHTS Assay for Antagonists of Acetylcholine Muscarinic M1 Receptor: Kinetic Measurement of Intracellular Calcium Response (AID 943; active means well fitted curve in the direction sought with a large enough effect; an effect the other way counts as inactive or inconclusive;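 further: Fluo-4 calcium signal as peak divided by basal fluorescence over 4 min; nearly all actives have a fitted effect of over 75% in size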)
How it was run: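 CHO cells stably expressing rat M1 were loaded with no-wash Fluo-4 dye for 1 h at 37C, pre-incubated 10 min with compound, then challenged with EC80 carbachol (100 nM final); kinetic calcium read 4 min, peak/basal ratio.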

[12] = biological target: Pyruvate kinase (Leishmania mexicana) (UniProt Q27686); test: qHTS Validation Assay for Inhibitors of Leishmania Mexicana Pyruvate Kinase (AID 945; active means well fitted curve in the direction sought with a large enough effect; an effect the other way counts as inactive or inconclusive;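 further: 0% = DMSO only neutral control wells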)
How it was run: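 Mutant LmPYK (E451W), 0.2 nM, plus 0.5 mM PEP and 0.1 mM ADP in 50 mM imidazole pH 7.2 containing 0.01% Tween 20 and 0.05% BSA. Incubated 1 h at room temperature; luminescence via PKLight, normalized to DMSO.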

[13] = biological target: Pyruvate kinase PKM (Homo sapiens) (UniProt P14618); test: qHTS Assay for Activators of Human Muscle Pyruvate Kinase (AID 954; active means well fitted curve in the direction sought with a large enough effect, not every such curve was filed as active;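 further: 0% = uninhibited enzyme and -100% = no enzyme or full thiadiazolimine inhibition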)
How it was run: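 Enzyme was run at intermediate activity so both inhibitors and activators could be detected. ATP formed from ADP and PEP by 0.1 nM human PKM2 during a 1 h room-temperature incubation was quantified by coupled luciferase luminescence.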

[14] = biological target: Alpha-galactosidase A (Homo sapiens) (UniProt P06280); test: Counterscreen for Glucocerebrosidase Inhibitors: qHTS Assay for Human alpha-Galactosidase at pH 4.5 (AID 992; active means well fitted curve in the direction sought with a large enough effect; an effect the other way counts as inactive or inconclusive; further: 0% is about no effect)
How it was run: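 Read-out is 4-methylumbelliferone fluorescence (365 nm excitation, 440 nm emission) after a pH 10 NaOH/glycine stop. Reactions held 2 nM enzyme and 80 uM substrate at pH 4.5 for 20 min at room temperature.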

[15] = biological target: alpha-glucosidase (Oryza sativa, rice) (UniProt Q653V4); test: Counterscreen for Glucocerebrosidase Inhibitors: qHTS Assay for Rice alpha-Glucosidase at pH 5.0 (AID 997; active means well fitted curve in the direction sought with a large enough effect; an effect the other way counts as inactive or inconclusive;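 further: 0% = full activity with enzyme and -100% = basal without enzyme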)
How it was run: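 Rice alpha-glucosidase (4 nM final) with 400 uM 4-methylumbelliferyl-alpha-D-glucopyranoside in citrate buffer pH 5.0, 20 min at room temperature, stopped at pH 10; fluorescence 365/440 nm, compounds 0.7 nM–77 uM, AC50 from Hill fits.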

[16] = Stat Signaling Pathway (AID 446); conditions: ME-180 (cervical carcinoma) SIE beta-lactamase reporter, IL-6 stimulated, 5 h; at 7.69 µM (top of the series) unless noted
How it was run: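 IL-6/STAT signaling read in ME-180 cells via an SIE beta-lactamase reporter. Stimulus was 40 pM IL-6 (its AC50) for 5 hrs, so both activation and inhibition register.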

[17] = biological target: Cytochrome P450 3A4 (Homo sapiens) (UniProt P08684); test: qHTS Assay for Activators of Cytochrome P450 3A4 (AID 885; active means well fitted curve in the direction sought with a large enough effect; an effect the other way counts as inactive or inconclusive; further: nearly all actives have a fitted effect of over 65% in size)
How it was run: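 Quantitative HTS format: compounds preincubated with 20nM human CYP3A4 and Luciferin-PPXE substrate at KM, reaction started by NADPH regeneration, stopped after 60 min, luciferase luminescence read 20 min later.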

[18] = biological target: Cytochrome P450 2D6 (Homo sapiens) (UniProt P10635); test: qHTS Assay for Inhibitors and Substrates of Cytochrome P450 2D6 (AID 891; active means well fitted curve in the direction sought with a large enough effect; an effect the other way counts as inactive or inconclusive;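 further: luciferin methyl ether substrate demethylated by CYP2D6 with NADPH regeneration; on the % scale 0 is the no-effect control and ±100 the full control effect; nearly all actives have a fitted effect of over 60% in size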)
How it was run: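 Human CYP2D6 (5 nM) with 30 uM Luciferin-ME EGE (at Km) in 100 mM KPO4, compound preincubated 10 min, then NADPH regeneration system for 60 min at room temperature. Luciferin read by luminescence; normalized to 1.43 uM quinidine.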

[19] = biological target: Guanine nucleotide-binding protein G(i) subunit alpha-1 (Homo sapiens) (UniProt P63096); test: qHTS Assay for Inhibitors of RGS12 GoLoco Motif Activity (Green Fluorophore) (AID 879; active means well fitted curve in the direction sought with a large enough effect; an effect the other way counts as inactive or inconclusive;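 further: 0% = labeled peptide with Gαi1 and full inhibition = labeled peptide alone without protein; negative values mean loss of peptide binding seen as reduced polarization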)
How it was run: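 Fluorescence polarization assay: 50 nM Gαi1 with 10 nM FITC-labeled RGS12 GoLoco peptide in 10 mM Tris pH 7.5, 150 mM NaCl, 0.1 mM GDP, 0.05% NP40, 10 min at room temperature with compound.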

[20] = biological target: Muscarinic acetylcholine receptor M1 (Rattus norvegicus) (UniProt P08482); test: qHTS Assay for Antagonists of Acetylcholine Muscarinic M1 Receptor: Measurement of IP-One Response (AID 944; active means well fitted curve in the direction sought with a large enough effect; an effect the other way counts as inactive or inconclusive; further: nearly all actives have a fitted effect of over 75% in size)
How it was run: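 CHO cells expressing rat M1 receptor, recovered overnight, were pre-incubated 10 min with compound, then stimulated 30 min with carbachol at EC80 (200 nM) in LiCl-containing buffer, pH 7.4. IP1 accumulation was read by HTRF (620/665 nm).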

Chain of Cytochrome P450 1A2 (Homo sapiens) (P05177 whole entry, looked up): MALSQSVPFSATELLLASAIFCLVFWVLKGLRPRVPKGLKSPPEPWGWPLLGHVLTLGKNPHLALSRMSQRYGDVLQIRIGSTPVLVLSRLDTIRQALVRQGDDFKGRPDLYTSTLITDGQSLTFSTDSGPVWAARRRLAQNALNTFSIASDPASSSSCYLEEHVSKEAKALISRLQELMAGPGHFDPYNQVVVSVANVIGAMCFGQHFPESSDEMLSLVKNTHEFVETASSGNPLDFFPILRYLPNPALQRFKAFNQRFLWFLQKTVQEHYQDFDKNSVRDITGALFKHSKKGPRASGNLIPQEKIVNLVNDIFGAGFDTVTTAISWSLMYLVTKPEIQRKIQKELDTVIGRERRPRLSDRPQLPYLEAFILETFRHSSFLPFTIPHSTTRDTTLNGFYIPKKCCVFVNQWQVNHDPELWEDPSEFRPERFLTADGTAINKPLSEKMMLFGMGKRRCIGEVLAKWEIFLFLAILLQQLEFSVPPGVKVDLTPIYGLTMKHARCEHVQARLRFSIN
Chain of Alpha-galactosidase A (Homo sapiens) (P06280 whole entry, looked up): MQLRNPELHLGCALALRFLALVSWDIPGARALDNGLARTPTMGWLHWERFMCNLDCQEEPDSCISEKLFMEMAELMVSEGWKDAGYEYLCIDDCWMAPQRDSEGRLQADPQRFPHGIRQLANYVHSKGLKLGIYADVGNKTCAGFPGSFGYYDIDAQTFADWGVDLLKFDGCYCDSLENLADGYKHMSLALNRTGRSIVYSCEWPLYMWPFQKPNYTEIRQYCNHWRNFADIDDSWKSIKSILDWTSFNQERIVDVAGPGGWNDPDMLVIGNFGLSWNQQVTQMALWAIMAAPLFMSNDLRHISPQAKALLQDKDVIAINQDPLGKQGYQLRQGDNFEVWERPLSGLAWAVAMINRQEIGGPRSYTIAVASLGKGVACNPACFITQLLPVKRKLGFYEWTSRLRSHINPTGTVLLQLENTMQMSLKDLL
Chain of Muscarinic acetylcholine receptor M1 (Rattus norvegicus) (P08482 whole entry, looked up): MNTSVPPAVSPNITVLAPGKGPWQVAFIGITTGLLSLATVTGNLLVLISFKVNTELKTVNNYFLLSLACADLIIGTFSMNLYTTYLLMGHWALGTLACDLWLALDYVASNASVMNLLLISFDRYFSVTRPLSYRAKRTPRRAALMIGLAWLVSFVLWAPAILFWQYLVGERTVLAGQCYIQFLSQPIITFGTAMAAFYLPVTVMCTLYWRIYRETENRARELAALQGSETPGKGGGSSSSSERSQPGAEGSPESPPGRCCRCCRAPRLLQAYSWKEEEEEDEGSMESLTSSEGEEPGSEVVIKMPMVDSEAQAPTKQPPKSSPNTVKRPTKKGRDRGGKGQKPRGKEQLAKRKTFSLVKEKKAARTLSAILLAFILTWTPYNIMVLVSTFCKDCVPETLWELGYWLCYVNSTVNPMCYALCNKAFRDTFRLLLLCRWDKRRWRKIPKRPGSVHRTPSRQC
Chain of 3',5'-cyclic-AMP phosphodiesterase 4B (Homo sapiens) (Q07343 whole entry, looked up): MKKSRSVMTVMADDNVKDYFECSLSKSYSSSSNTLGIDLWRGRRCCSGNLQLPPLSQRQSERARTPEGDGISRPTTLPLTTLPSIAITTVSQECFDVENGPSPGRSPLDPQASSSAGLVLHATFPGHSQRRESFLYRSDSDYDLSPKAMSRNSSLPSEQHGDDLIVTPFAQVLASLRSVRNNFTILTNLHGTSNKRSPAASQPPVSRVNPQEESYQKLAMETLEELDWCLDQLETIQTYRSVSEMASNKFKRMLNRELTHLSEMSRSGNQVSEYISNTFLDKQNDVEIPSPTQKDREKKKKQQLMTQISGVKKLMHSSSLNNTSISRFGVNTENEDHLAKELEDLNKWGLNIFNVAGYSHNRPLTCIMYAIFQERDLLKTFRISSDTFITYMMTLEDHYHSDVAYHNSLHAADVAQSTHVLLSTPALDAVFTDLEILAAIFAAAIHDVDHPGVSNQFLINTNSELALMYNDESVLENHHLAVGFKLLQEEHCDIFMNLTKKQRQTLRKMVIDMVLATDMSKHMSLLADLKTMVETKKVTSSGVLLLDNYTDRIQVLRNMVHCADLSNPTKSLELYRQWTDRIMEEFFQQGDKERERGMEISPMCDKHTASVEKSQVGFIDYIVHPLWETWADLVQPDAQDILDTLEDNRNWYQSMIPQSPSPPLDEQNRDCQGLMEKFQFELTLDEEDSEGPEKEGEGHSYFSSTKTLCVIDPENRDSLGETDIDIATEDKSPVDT
Chain of Pyruvate kinase (Leishmania mexicana) (Q27686 2-499 E452W): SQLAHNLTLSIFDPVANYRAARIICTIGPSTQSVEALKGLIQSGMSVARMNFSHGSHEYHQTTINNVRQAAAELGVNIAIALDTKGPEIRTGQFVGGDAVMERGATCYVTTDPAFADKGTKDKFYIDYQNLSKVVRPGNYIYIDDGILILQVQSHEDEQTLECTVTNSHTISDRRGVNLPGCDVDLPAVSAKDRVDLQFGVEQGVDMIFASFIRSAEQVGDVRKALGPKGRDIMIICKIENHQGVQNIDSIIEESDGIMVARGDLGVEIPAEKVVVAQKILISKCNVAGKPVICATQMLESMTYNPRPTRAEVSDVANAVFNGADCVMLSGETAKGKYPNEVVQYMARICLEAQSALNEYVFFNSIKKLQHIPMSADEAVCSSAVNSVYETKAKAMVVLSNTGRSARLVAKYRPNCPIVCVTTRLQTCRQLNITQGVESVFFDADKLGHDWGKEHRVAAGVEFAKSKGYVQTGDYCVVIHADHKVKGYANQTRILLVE
Chain of Cytochrome P450 2C9 (Homo sapiens) (P11712 whole entry, looked up): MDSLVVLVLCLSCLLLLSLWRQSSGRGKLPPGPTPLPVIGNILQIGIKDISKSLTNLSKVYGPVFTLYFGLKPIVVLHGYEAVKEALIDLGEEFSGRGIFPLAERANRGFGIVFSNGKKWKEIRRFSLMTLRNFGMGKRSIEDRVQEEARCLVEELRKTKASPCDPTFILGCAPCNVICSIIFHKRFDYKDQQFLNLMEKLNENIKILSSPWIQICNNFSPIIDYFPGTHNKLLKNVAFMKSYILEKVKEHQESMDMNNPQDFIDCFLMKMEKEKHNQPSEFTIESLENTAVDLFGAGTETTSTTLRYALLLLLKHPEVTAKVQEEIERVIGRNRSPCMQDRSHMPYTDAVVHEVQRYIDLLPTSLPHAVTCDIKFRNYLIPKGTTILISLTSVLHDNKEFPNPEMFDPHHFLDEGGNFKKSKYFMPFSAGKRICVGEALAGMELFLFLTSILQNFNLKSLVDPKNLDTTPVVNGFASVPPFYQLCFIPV
Chain of Pyruvate kinase PKM (Homo sapiens) (P14618 whole entry, looked up): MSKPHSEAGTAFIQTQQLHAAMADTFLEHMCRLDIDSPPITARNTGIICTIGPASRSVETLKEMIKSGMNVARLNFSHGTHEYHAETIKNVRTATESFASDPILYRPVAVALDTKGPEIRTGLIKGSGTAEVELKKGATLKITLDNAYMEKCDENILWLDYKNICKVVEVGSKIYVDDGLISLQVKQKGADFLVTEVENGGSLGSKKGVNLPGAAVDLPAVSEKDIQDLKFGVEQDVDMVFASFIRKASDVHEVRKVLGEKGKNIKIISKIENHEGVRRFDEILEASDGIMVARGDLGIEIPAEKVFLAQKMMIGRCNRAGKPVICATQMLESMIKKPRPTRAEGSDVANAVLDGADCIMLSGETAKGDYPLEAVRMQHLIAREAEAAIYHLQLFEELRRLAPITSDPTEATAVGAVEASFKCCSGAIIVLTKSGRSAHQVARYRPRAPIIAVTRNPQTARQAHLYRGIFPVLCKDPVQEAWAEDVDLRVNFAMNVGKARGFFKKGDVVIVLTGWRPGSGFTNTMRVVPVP
Chain of Cytochrome P450 2C19 (Homo sapiens) (P33261 whole entry, looked up): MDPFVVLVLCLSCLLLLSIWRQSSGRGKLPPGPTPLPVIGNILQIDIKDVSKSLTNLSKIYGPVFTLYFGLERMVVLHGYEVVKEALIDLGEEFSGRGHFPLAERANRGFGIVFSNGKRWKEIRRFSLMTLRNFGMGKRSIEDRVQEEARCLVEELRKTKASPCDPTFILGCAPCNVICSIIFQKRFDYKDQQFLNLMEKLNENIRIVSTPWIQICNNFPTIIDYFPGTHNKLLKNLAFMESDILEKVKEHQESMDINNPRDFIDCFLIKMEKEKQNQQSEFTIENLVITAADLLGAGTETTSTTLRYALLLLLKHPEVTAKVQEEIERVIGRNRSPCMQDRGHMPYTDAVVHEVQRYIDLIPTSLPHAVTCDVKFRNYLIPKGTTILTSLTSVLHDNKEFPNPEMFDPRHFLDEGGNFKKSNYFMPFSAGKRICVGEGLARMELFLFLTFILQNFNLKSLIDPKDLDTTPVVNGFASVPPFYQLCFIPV
Chain of Glucocorticoid receptor (Homo sapiens) (P04150 whole entry, looked up, the tested form may be a part): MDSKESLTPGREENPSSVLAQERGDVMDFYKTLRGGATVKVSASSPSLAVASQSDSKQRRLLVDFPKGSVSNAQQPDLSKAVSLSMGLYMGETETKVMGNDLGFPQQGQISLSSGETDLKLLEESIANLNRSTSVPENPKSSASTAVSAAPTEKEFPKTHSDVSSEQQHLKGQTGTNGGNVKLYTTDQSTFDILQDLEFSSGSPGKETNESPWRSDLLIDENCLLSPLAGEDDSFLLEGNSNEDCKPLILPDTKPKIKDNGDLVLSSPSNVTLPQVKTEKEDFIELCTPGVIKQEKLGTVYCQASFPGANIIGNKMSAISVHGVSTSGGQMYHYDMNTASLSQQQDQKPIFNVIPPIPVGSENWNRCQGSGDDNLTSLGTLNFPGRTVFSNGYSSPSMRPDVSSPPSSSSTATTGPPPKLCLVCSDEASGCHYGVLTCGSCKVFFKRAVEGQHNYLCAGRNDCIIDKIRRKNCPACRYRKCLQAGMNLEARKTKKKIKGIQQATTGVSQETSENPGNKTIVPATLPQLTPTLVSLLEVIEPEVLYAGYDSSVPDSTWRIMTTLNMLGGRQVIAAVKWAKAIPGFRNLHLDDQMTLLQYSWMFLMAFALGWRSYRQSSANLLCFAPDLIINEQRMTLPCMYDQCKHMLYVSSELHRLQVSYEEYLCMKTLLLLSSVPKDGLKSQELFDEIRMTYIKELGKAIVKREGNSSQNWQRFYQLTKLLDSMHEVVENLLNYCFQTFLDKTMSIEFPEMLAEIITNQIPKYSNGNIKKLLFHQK

COC(=O)[C@@H]1[C@H]2C[C@H]3c4[nH]c5cc(OC)ccc5c4CCN3C[C@@H]2C[C@@H](OC(=O)c2cc(OC)c(OC)c(OC)c2)[C@@H]1OC
active: Potency [2] 15.8 µM
inactive: activity change, negative = inhibition [1] -23.7% [at 38 µM] | activity change, negative = inhibition [3] 3.19% [at 38 µM] | Potency [4] > 46 µM | Potency [5] > 46 µM | Potency [6] | Potency [7] | Potency [8] | Potency [9]

N[C@@H]1C=CC=C(C(=O)O)C1
inactive: activity change, negative = inhibition [1] -1.23% [at 38 µM] | Potency [2] | activity change, negative = inhibition [3] 5.33% [at 38 µM] | Potency [4] > 46 µM | Potency [5] > 46 µM | Potency [7] | outcome [10] | Potency [11] | outcome [12] | outcome [13] | outcome [14] | Potency [15]

C/C(=N\[N+](C)(C)C)c1ccc(C)c(C)c1
inactive: activity change, negative = inhibition [1] 10% | activity change, negative = inhibition [2] -16.9% [at 2.29 µM] | activity, negative = inhibition [16] 6.61% | Potency [4] > 46 µM | Potency [5] > 9.22 µM | Potency [6] | Potency [7]

CS(=O)(=O)Nc1ccc(Nc2c3ccccc3nc3ccccc23)cc1
inactive: activity change, negative = inhibition [1] 0.883% | activity, negative = inhibition [16] 25.9% | Potency [4] > 46 µM | Potency [5] > 9.22 µM | Potency [6] | Potency [7]
active: Potency [2] 3.98 µM

C=C(NC(=O)C(=C)NC(=O)c1csc(C2=N[C@@H]3c4csc(n4)[C@@H]4NC(=O)c5csc(n5)[C@@H]([C@](C)(O)[C@H](C)O)NC(=O)[C@@H]5CSC(=N5)/C(=C/C)NC(=O)[C@@H]([C@H](C)O)NC(=O)c5csc(n5)[C@]3(CC2)NC(=O)[C@@H](C)NC(=O)C(=C)NC(=O)[C@@H](C)NC(=O)[C@@H]([C@@H](C)CC)N[C@H]2C=Cc3c([C@H](C)O)cc(nc3[C@@H]2O)C(=O)O[C@H]4C)n1)C(N)=O
inactive: activity change, negative = inhibition [1] -15.7% [at 17.2 µM] | Potency [2] | activity, negative = inhibition [16] -4.53% [at 17.2 µM] | Potency [4] > 20.6 µM | Potency [5] > 20.6 µM | Potency [6] | Potency [7]

C[C@@]12C(=O)OC(=O)[C@@]1(C)[C@H]1CC[C@@H]2O1
active: activity change, negative = inhibition [1] -102% [at 38 µM] | activity change, negative = inhibition [3] -104% [at 38 µM]
inactive: Potency [2] | Potency [5] > 46 µM | Potency [6] | Potency [7] | Potency [8] | Potency [17] | Potency [18] | Potency [9] | outcome [13] | outcome [14] | Potency [15]

C=C[C@H]1CN2CC[C@@H]1C[C@H]2[C@@H](O)c1ccnc2ccc(OC)cc12
inactive: activity change, negative = inhibition [1] -5.24% [at 17.2 µM] | Potency [2] | activity change, negative = inhibition [3] -13% [at 17.2 µM] | activity, negative = inhibition [16] -9.97% [at 17.2 µM] | Potency [6] | outcome [8]

Cc1ccccc1CNc1ncnc2c1ncn2[C@@H]1O[C@@H](CO)[C@H](O)[C@@H]1O
inactive: activity change, negative = inhibition [1] 0.479% [at 38 µM] | Potency [2] | activity change, negative = inhibition [3] 10.4% [at 38 µM] | Potency [4] > 46 µM | Potency [5] > 46 µM | Potency [7] | outcome [19] | outcome [10] | Potency [11] | Potency [20] | outcome [12] | outcome [13] | outcome [14] | Potency [15]

O=C1C(=O)c2ccccc2C(O)=C1C(C1=C(O)c2ccccc2C(=O)C1=O)c1ccc(Cl)cc1
inactive: activity change, negative = inhibition [1] -18% | activity change, negative = inhibition [3] -12.1% | Potency [4] > 46 µM | Potency [5] > 9.22 µM | Potency [6] | Potency [7] | Potency [17]
active: Potency [2] 3.98 µM | Potency [9] 3.98 µM

C=CCN1CCc2c(cc(O)c(O)c2Cl)[C@H](c2ccccc2)C1
active: Potency [2] 20 µM
inactive: activity change, negative = inhibition [1] -17.1% [at 38 µM] | activity change, negative = inhibition [3] -17.9% [at 38 µM] | Potency [4] > 46 µM | Potency [5] > 46 µM | Potency [6] | Potency [7] | Potency [20] | outcome [12] | outcome [13] | outcome [14] | Potency [15]

CCCC(c1cc(C(C)(C)C)c(O)cc1C)c1cc(C(C)(C)C)c(O)cc1C
inactive: activity change, negative = inhibition [1] 28.1% | activity change, negative = inhibition [2] -12.3% [at 2.29 µM] | activity, negative = inhibition [16] 4.1% | Potency [4] > 46 µM | Potency [5] > 9.22 µM | Potency [6]

Cc1cn([C@H]2C=C[C@H](CO)O2)c(=O)[nH]c1=O
inactive: activity change, negative = inhibition [1] 11.1% [at 38 µM] | Potency [2] | activity change, negative = inhibition [3] 4.45% [at 38 µM] | activity, negative = inhibition [16] 23.6% [at 38 µM] | Potency [7] | Potency [8] | Potency [18] | Potency [9]

C[C@H](N)C(=O)OC(C)(C)Cc1ccc(Cl)cc1
inactive: activity change, negative = inhibition [1] 9.46% [at 38 µM] | activity change, negative = inhibition [3] 18.9% [at 38 µM] | activity, negative = inhibition [16] 24.9% [at 38 µM] | Potency [6] | Potency [7] | outcome [10] | Potency [20] | outcome [12] | outcome [13] | outcome [14] | Potency [15]
active: Potency [2] 0.631 µM | Potency [9] 3.98 µM
